Where “and” joins values, the source holds several entries; their conditions need not be identical. Identical values can stand only once. Inconclusive results are not listed. Entries that show only a call come without a potency. Calls of active or inactive are those of the source. Calls follow the shape of the dose curve; as a rule, active = well fitted curve in the direction sought with a large enough effect in the repeat runs; inconclusive = weak or mixed curves; inactive = no such curve, though single readings can be large; an effect the other way counts as inactive or inconclusive.
Tested on: not listed separately
Assay: qHTS assay to identify small molecule antagonists of the vitamin D receptor (VDR) signaling pathway - cell viability counter screen (AID 743225)
Settings: VDR-bla HEK293T viability, CellTiter-Glo luminescence, 16 h; series mostly up to 61 µM
Procedure, shortened: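 Viability counter screen run in the same wells as the beta-lactamase reporter assay: HEK 293T VDR-UAS-bla cells, 16 h compound exposure at 37C with 3 nM (final) 1-alpha,25-dihydroxyvitamin D3. CellTiter-Glo luminescence, 30 min, room temperature.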
With O=CC(Br)(Br)Br the Potency was 48.8 µM (active). In the case of C[C@@H]1O[C@@H](O[C@@H]2C=C3CC[C@@H]4[C@H](CC[C@]5(C)[C@@H](c6ccc(=O)oc6)CC[C@]45O)[C@@]3(C)CC2)[C@H](O)[C@H](O)[C@H]1O, the Potency is reported as 0.0134 µM (active). For O=C(Nc1ccc2[nH]ccc2c1)c1cc2cc(F)ccc2n1Cc1cccc(F)c1, the Potency was 43.6 µM (active). For O=C/C(Cl)=C(/Cl)C(=O)O, the Potency was “inactive”. With CN(C)S(=O)(=O)N(SC(F)(Cl)Cl)c1ccccc1 the Potency was 27.5 µM (active). For CNC(C)Cc1ccc2c(c1)OCO2 (centres undefined), the Potency was “inactive”. With Fc1ccc(Oc2ccnc3cc(Cl)cc(Cl)c23)cc1 the Potency was “inactive”. For O=[N+]([O-])c1cc([N+](=O)[O-])c2ccccc2c1, the Potency was “inactive”. For CC(=O)c1cc(C(C)(C)C)cc2c1CCC2(C)C, the Potency was “inactive”. With OC(c1ccc(Cl)cc1)(c1ccc(Cl)cc1)C(Cl)(Cl)Cl the Potency was “inactive”.

Tested on: not listed separately
Assay: qHTS assay to identify small molecule antagonists of the retinoid-related orphan receptor gamma (ROR-gamma) signaling pathway - cell viability counter screen (AID 1159520)
Settings: Tet-on RORgamma CHO cells viability, ATP luminescence, 16 h; series mostly up to 92.4 µM
Procedure, shortened: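 Tet-on ROR gamma CHO cells (1,000/well) were plated 4 hr, given compounds in DMSO for 2 hr at 37 C, then induced with 1 uM final doxycycline for 16 hr. Viability was read as ATP by CellTiter-Glo luminescence after 30 min.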
With O=CC(Br)(Br)Br the Potency was 7.67 µM (active). For SCc1ccco1, the Potency was “inactive”. With Cc1ccc(C(=O)Cl)cc1 the Potency was “inactive”. With C[C@@H]1O[C@@H](O[C@@H]2C=C3CC[C@@H]4[C@H](CC[C@]5(C)[C@@H](c6ccc(=O)oc6)CC[C@]45O)[C@@]3(C)CC2)[C@H](O)[C@H](O)[C@H]1O the Potency was 21.1 µM (active). With O=C(Nc1ccc2[nH]ccc2c1)c1cc2cc(F)ccc2n1Cc1cccc(F)c1 the Potency was 48.6 µM (active). With CC(Cl)CN(C)C (centres undefined) the Potency was “inactive”. In the case of O=C1C=CC(=O)c2ccccc21, the Potency is reported as 3.44 µM (active). In the case of CCCCCCCCCCBr, the Potency is reported as “inactive”. With N#CCCC(Br)(C#N)CBr (centres undefined) the Potency was 19.3 µM (active). For O=C/C(Cl)=C(/Cl)C(=O)O, the Potency was 48.5 µM (active) and 34.4 µM (active). With C[CH2][Hg][N]1C(=O)C2C(C1=O)C1(Cl)C(Cl)=C(Cl)C2(Cl)C1(Cl)Cl (centres undefined) the Potency was 3.66 µM (active). For Clc1ccc(CSC(Cn2ccnc2)c2ccc(Cl)cc2Cl)cc1 (centres undefined), the Potency was “inactive”. With CC(O)C#N (centres undefined) the Potency was “inactive”. In the case of CN(C)S(=O)(=O)N(SC(F)(Cl)Cl)c1ccccc1, the Potency is reported as 5.45 µM (active). With Oc1cccc(-c2ccccc2)c1 the Potency was “inactive”. In the case of Cc1cccc(OP(=O)(Oc2cccc(C)c2)Oc2cccc(C)c2)c1, the Potency is reported as “inactive”. With CC(C)(C)C(O)C(Oc1ccc(-c2ccccc2)cc1)n1cncn1 (centres undefined) the Potency was “inactive”. With CNC(C)Cc1ccc2c(c1)OCO2 (centres undefined) the Potency was “inactive”. With CCOP(=S)(OCC)SCS(=O)(=O)CC the Potency was “inactive”. With CC(C)(COCC1CO1)COCC1CO1 (centres undefined) the Potency was “inactive”. For Nc1ccc(Cl)cc1C(=O)c1ccccc1, the Potency was “inactive”. In the case of Fc1ccc(Oc2ccnc3cc(Cl)cc(Cl)c23)cc1, the Potency is reported as “inactive”. With OC(Cc1ccccc1Cl)(Cn1cncn1)C1(Cl)CC1 (centres undefined) the Potency was “inactive”. For NC(=O)CCl, the Potency was “inactive”. In the case of NC(=O)c1ccc(N)nc1, the Potency is reported as 1.22 µM (active). For O=[N+]([O-])c1cc([N+](=O)[O-])c2ccccc2c1, the Potency was “inactive”. In the case of CC(C)(c1ccc(O)c(-c2ccccc2)c1)c1ccc(O)c(-c2ccccc2)c1, the Potency is reported as 43.3 µM (active). With COC(=O)N(C(=O)N1COC2(C(=O)OC)Cc3cc(Cl)ccc3C2=N1)c1ccc(OC(F)(F)F)cc1 (centres undefined) the Potency was “inactive”. With CC(=O)c1cc(C(C)(C)C)cc2c1CCC2(C)C the Potency was “inactive”. With [Cl][Sn]([c]1ccccc1)([c]1ccccc1)[c]1ccccc1 the Potency was 0.411 µM (active). For OC(c1ccc(Cl)cc1)(c1ccc(Cl)cc1)C(Cl)(Cl)Cl, the Potency was 61.1 µM (active). For C[C@]12CC[C@H](O)C[C@H]1CC[C@@H]1[C@@H]2C[C@@H](O)[C@]2(C)[C@@H](C3=CC(=O)OC3)CC[C@]12O, the Potency was “inactive”. For CCc1cc(C)cc(CC)c1-c1c(OC(=O)C(C)(C)C)n2n(c1=O)CCOCC2, the Potency was “inactive”. With CCCCOP(=O)(CCCC)OCCCC the Potency was “inactive”. With CC(C)C(=O)Cl the Potency was “inactive”. For Nc1c(Oc2ccccc2)cc(O)c2c1C(=O)c1ccccc1C2=O, the Potency was “inactive”. With CCOP(=S)(OCC)SCS(=O)(=O)C(C)(C)C the Potency was “inactive”. In the case of COc1ccc(OC)c(C=O)c1, the Potency is reported as “inactive”.

Target: Nuclear receptor ROR-gamma (Homo sapiens) (UniProt P51449)
Assay: qHTS assay to identify small molecule antagonists of the retinoid-related orphan receptor gamma (ROR-gamma) signaling pathway (AID 1159521)
Settings: Tet-on RORgamma CHO cells, RORE-luciferase, 16 h; series mostly up to 92.4 µM
Procedure, shortened: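 Luminescence readout (ONE-Glo, 30 min RT) after 16 h doxycycline induction; loss of signal scored as antagonism. CHO cells with TET-inducible RORγ and RORE-LUC reporter; compounds added 2 h before 1 uM final doxycycline.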
With O=CC(Br)(Br)Br the Potency was “inactive”. With SCc1ccco1 the Potency was “inactive”. In the case of Cc1ccc(C(=O)Cl)cc1, the Potency is reported as “inactive”. In the case of C[C@@H]1O[C@@H](O[C@@H]2C=C3CC[C@@H]4[C@H](CC[C@]5(C)[C@@H](c6ccc(=O)oc6)CC[C@]45O)[C@@]3(C)CC2)[C@H](O)[C@H](O)[C@H]1O, the Potency is reported as 15 µM (active). With O=C(Nc1ccc2[nH]ccc2c1)c1cc2cc(F)ccc2n1Cc1cccc(F)c1 the Potency was 43.3 µM (active). With CC(Cl)CN(C)C (centres undefined) the Potency was “inactive”. With O=C1C=CC(=O)c2ccccc21 the Potency was 1.54 µM (active). For CCCCCCCCCCBr, the Potency was “inactive”. In the case of N#CCCC(Br)(C#N)CBr (centres undefined), the Potency is reported as 21.7 µM (active). With O=C/C(Cl)=C(/Cl)C(=O)O the Potency was 13.7 µM (active) and 21.7 µM (active). For C[CH2][Hg][N]1C(=O)C2C(C1=O)C1(Cl)C(Cl)=C(Cl)C2(Cl)C1(Cl)Cl (centres undefined), the Potency was 2.31 µM (active). With Clc1ccc(CSC(Cn2ccnc2)c2ccc(Cl)cc2Cl)cc1 (centres undefined) the Potency was 29.8 µM (active). With CC(O)C#N (centres undefined) the Potency was “inactive”. For CN(C)S(=O)(=O)N(SC(F)(Cl)Cl)c1ccccc1, the Potency was 4.86 µM (active). With Oc1cccc(-c2ccccc2)c1 the Potency was “inactive”. In the case of CC(C)(C)C(O)C(Oc1ccc(-c2ccccc2)cc1)n1cncn1 (centres undefined), the Potency is reported as 27.3 µM (active). For CNC(C)Cc1ccc2c(c1)OCO2 (centres undefined), the Potency was “inactive”. For Nc1ccc(Cl)cc1C(=O)c1ccccc1, the Potency was “inactive”. For Fc1ccc(Oc2ccnc3cc(Cl)cc(Cl)c23)cc1, the Potency was “inactive”. With NC(=O)CCl the Potency was “inactive”. With NC(=O)c1ccc(N)nc1 the Potency was 0.611 µM (active). With O=[N+]([O-])c1cc([N+](=O)[O-])c2ccccc2c1 the Potency was “inactive”. For CC(C)(c1ccc(O)c(-c2ccccc2)c1)c1ccc(O)c(-c2ccccc2)c1, the Potency was 21.7 µM (active). With COC(=O)N(C(=O)N1COC2(C(=O)OC)Cc3cc(Cl)ccc3C2=N1)c1ccc(OC(F)(F)F)cc1 (centres undefined) the Potency was 23.7 µM (active). For CC(=O)c1cc(C(C)(C)C)cc2c1CCC2(C)C, the Potency was “inactive”. In the case of [Cl][Sn]([c]1ccccc1)([c]1ccccc1)[c]1ccccc1, the Potency is reported as 0.082 µM (active). With C[C@]12CC[C@H](O)C[C@H]1CC[C@@H]1[C@@H]2C[C@@H](O)[C@]2(C)[C@@H](C3=CC(=O)OC3)CC[C@]12O the Potency was “inactive”. With CCc1cc(C)cc(CC)c1-c1c(OC(=O)C(C)(C)C)n2n(c1=O)CCOCC2 the Potency was “inactive”. In the case of Nc1c(Oc2ccccc2)cc(O)c2c1C(=O)c1ccccc1C2=O, the Potency is reported as “inactive”. With CCOP(=S)(OCC)SCS(=O)(=O)C(C)(C)C the Potency was “inactive”. With COc1ccc(OC)c(C=O)c1 the Potency was “inactive”.

From PubChem BioAssay (Tox21)
Also: nearly all actives have a fitted effect of over 50% in size.
Potency is read from the fitted curve at half-maximal effect.
